# According to PubChem BioAssay (EPA / NIEHS):
# More than one record can exist for a structure, and the calls need not agree. Calls of active or inactive are those of the source. How the source made its calls: active means hit-call score of the fitted dose curve at least 0.9, where 1 is the maximum; inactive means score below 0.9.
# Experiment: ATG_TCF_b_cat_CIS: Attagene CIS-FACTORIAL HepG2 Assay for human T-Cell-Factor with beta-catenin (TCF/b-cat) (AID 2282965)
# Conditions: HepG2 TCF/beta-catenin cis-reporter transcription, actives raise or lower the signal
# Method: ATG_CIS is a cell-based, multiplexed-readout assay that uses HepG2, a human liver cell line, with measurements taken at 24 hours after chemical dosing in a 24-well plate.ATG_TCF_b_cat_CIS is one of 52 assay component(s) measured or calculated from the ATG_CIS assay. It is designed to make measurements of mRNA induction, a form of inducible reporter, as detected with fluorescence intensity signals by Reverse transcription polymerase chain reaction (RT-PCR) and Capillary electrophoresis technology.Data from the assay component ATG_TCF_b_cat_CIS was analyzed into 1 assay endpoint. This assay endpoint, ATG_TCF_b_cat_CIS, was analyzed with bidirectional fitting relative to DMSO as the negative control and baseline of activity. Using a type of inducible reporter, measures of mRNA for gain or loss-of-signal activity can be used to understand the reporter gene at the transcription factor-level as they relate to the gene TCF7 and TCF7L2 and LEF1 and TCF7L1. Furthermore, this assay endpoint can be referred to as a primary readout, because this assay has produced multiple assay endpoints where this one serves a reporter gene function. To generalize the intended target to other relatable targets, this assay endpoint is annotated to the dna binding intended target family, where the subfamily is HMG box protein.
# Human liver HepG2 cells are transiently transfected with multiple reporter transcription units (MRTUs) in 6-well plates using FuGene 6 reagent (Roche; 3 ml FuGene/1 mg DNA). The MRTU constructs are regulated by a cis-regulating element (promoter). […] A major difference between the CIS and TRANS system is that in CIS activities of endogenous TFs are measured, whereas the TRANS assay evaluates changes in activities of exogenous, chimeric NR-Gal4 proteins. […] At the end of 24 hour incubation, total RNA was isolated using TriZol reagent (Invitrogen). The isolated RNA is then reverse-transcribed using oligo(dT) primer and Mo-MLV reverse transcriptase (Invitrogen) with DNAse I (Ambion) treatment for 30 min. The one-tenth of the produced cDNA was amplified by PCR using Taq DNA polymerase (Invitrogen) and two reporter sequence-specific primers. The PCR products were fluorescently labeled by primer extension with 6-arboxyfluorescein (6-FAM) 5'-labeled reporter sequence-specific primer (2 min at 95 C, 20 s at 68 C and 10 min at 72 C) and these products were digested with 5U of HpaI (New England Biolabs) for 2h at 37 C. The fragments were purified using Qiaquick PCR columns (Qiagen), analyzed on an ABI 3130xL genetic analyzer (Applied Biosystems) with peak positions identified by using a set of X-rhodamine (ROX)-labeled MapMarker1000 molecular weight standards (BioVentures). The raw capillary electrophoresis data was processed using Attagraph software (Attagene).
SMILES,outcome,AC50
CN(C)NC(=O)CCC(=O)O,inactive,–
CC1(C(=O)Nc2ccc(O)c(Cl)c2Cl)CCCCC1,inactive,–
O=c1ccc(=O)[nH][nH]1,inactive,–
CNC(=O)Oc1cccc2c1OC(C)(C)O2,inactive,–
C[N+]1(C)CCCCC1,inactive,–
CCCCN(CC)c1c([N+](=O)[O-])cc(C(F)(F)F)cc1[N+](=O)[O-],inactive,–
CN1COCN(Cc2cnc(Cl)s2)C1=N[N+](=O)[O-],inactive,–
CCOP(=S)(Oc1cnc(C(C)(C)C)nc1)OC(C)C (stereo not given),inactive,–
CN(C)[C@@H]1C(=O)C(C(N)=O)=C(O)[C@@]2(O)C(=O)C3=C(O)c4c(O)cccc4[C@@](C)(O)[C@H]3[C@H](O)[C@@H]12,inactive,–
C#CCC1=C(C)C(OC(=O)C2C(C=C(C)C)C2(C)C)CC1=O (stereo not given),–,38.7 µM (active)
COc1cccc(C(=O)NN(C(=O)c2cc(C)cc(C)c2)C(C)(C)C)c1C,inactive,–
N#CSCSC#N,inactive,–
C#CC(C)(C)NC(=O)c1cc(Cl)cc(Cl)c1,inactive,–
CCCCSP(=O)(SCCCC)SCCCC,inactive,–
CCOC(=O)COc1cc(-c2nn(C)c(OC(F)F)c2Cl)c(F)cc1Cl,inactive,–
CC(C1CC1)C(O)(Cn1cncn1)c1ccc(Cl)cc1 (stereo not given),inactive,–
O=[N+]([O-])c1cc(C(F)(F)F)c(Cl)c([N+](=O)[O-])c1Nc1ncc(C(F)(F)F)cc1Cl,inactive,16.1 µM (active)
CCOP(=O)(NC(C)C)Oc1ccc(SC)c(C)c1 (stereo not given),inactive,–
CC(C)N(C(=O)SCC(Cl)=C(Cl)Cl)C(C)C,inactive,–
CCCCOC(=O)c1ccccc1C(=O)O,inactive,–

SMILES,outcome,AC50
CC(C)[C@H](C(=O)O[C@H](C#N)c1cccc(Oc2ccccc2)c1)c1ccc(Cl)cc1,inactive,–
CC(=NC#N)N(C)Cc1ccc(Cl)nc1,inactive,–
CCOP(=O)(OCC)Oc1cc(C)nc(C(C)C)n1,inactive,–
Nc1nc(N)nc(NC2CC2)n1,inactive,–
CN(C)C(=O)Nc1cccc(C(F)(F)F)c1,inactive,–
C[Si](Cn1cncn1)(c1ccc(F)cc1)c1ccc(F)cc1,inactive,–
CCc1cccc(C)c1N(C(=O)CCl)C(C)COC (stereo not given),inactive,–
O=C(O)c1cc(Oc2ccc(C(F)(F)F)cc2Cl)ccc1[N+](=O)[O-],inactive,–
CC1=NNC(=O)N(/N=C/c2cccnc2)C1,inactive,–
CCCOCC(=Nc1ccc(Cl)cc1C(F)(F)F)n1ccnc1,inactive,–
CCc1cccc(CC)c1N(COC)C(=O)CCl,inactive,–
COP(=O)(OC)OC(Br)C(Cl)(Cl)Br (stereo not given),inactive,–
CC(Oc1cccc(Cl)c1)C(=O)O (stereo not given),inactive,–
CCCCOC(=O)[C@@H](C)Oc1ccc(Oc2ccc(C#N)cc2F)cc1,inactive,–
CCC(=O)Nc1ccc(Cl)c(Cl)c1,inactive,–
CCOP(=S)(OCC)Oc1cc(C)nc(C(C)C)n1,inactive,–
FC(F)C(F)(F)OCC(Cn1cncn1)c1ccc(Cl)cc1Cl (stereo not given),inactive,–
S=C1NCCN1,inactive,–
CCc1cnc(C2=NC(C)(C(C)C)C(=O)N2)c(C(=O)O)c1 (stereo not given),inactive,–
